RAM inhibit: inhibitors of the yeast RAM network, primary screen, dse1pr::URA3 reporter, 5-FOA selection; S. cerevisiae dse1pr::URA3 reporter, 5-FOA growth OD615, 2 d; analog-sensitive cbk1-as2 kinase mutant strain; inhibition, % at 50 µM; actives 1.8% (n = 190,000); AID 868, 2007;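 active = inhibition above a set limit, 3 SD over mean compound inhibition, cut at about 8.4% in these data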;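 also: 0% = DMSO-only wells with no growth and 100% = 10 µM 1-NA-PP1 full growth; inhibition rescues growth on 5-FOA so higher OD means more RAM inhibition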
L major viab: Leishmania major promastigote growth inhibition, primary screen | actives 9% (n = 200,000) | Leishmania major promastigotes, resazurin fluorescence viability | inhibition, % at 10 µM; in the data active = inhibition above about 50%;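 also: promastigotes grown with compound for 44 hours at 28 °C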
WT yeast gro inh: growth inhibition of WT strain, primary screen, mitochondrial fusion inhibitor project, WT and mutant strains, chemical genetic. mitochondrial fusion phenotypic screen. inhibition, % at 10 µM. actives 2.1% (n = 190,000); in the data active = inhibition above about 58%; tested in S. cerevisiae
CHOP inh: inhibitors of CHOP promoter induction, primary screen, cell-based, unfolded protein response, luciferase reporter. CHO-K1 CHOP-promoter luciferase, tunicamycin-induced, 15-18 h. inhibition, % at 10 µM. actives 3.8% (n = 220,000). AID 2732, 2010;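 active = compounds that reduced the stress-induced luciferase reporter signal by more than about 70% of percent inhibition, limit read from the data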;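 also: 0% = tunicamycin plus vehicle and 100% = wells without tunicamycin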
The depositor's hits bear a star; · = no result given. Sampled rows, rich in hits. Any-hit rate of the full collection: about 13%.

SMILES | RAM inhibit | L major viab | WT yeast gro inh | CHOP inh
Cc1ccc(CN(c2ccc(C(=O)Nc3ccc4c(c3)OCO4)cc2)S(C)(=O)=O)cc1 | 4.0 | -8.3 | -1.3 | 69.5
CC(C)NS(=O)(=O)c1ccc(Oc2ncc(C(F)(F)F)cc2Cl)cc1 | 5.0 | -5.2 | 1.2 | 37.8
COC(=O)c1cc(OC)c(OC)cc1NC(=O)C(C)c1ccc([N+](=O)[O-])cc1 (centres undefined) | 0.4 | -0.8 | 8.8 | -4.4
C=CCOC(=O)C1=C(C)NC(=S)NC1/C=C/c1ccccc1 (centres undefined) | 4.3 | 89.2* | · | 51.2
O=C(CN(Cc1ccccc1)C(=O)CSc1nnc(COc2ccccc2)o1)NC1CCCC1 | 8.6* | 15.6 | -4.2 | -1.8
COc1ccc(CCn2c(=O)c3cccnc3n(Cc3cccc([N+](=O)[O-])c3)c2=O)cc1OC | 0.8 | 12.9 | -10.7 | 32.6
CCO/C=C/C(O)(CNC(=O)c1ccc(C(C)(C)C)cc1)C(F)(F)F (centres undefined) | -0.6 | 35.9 | 10.8 | 20.2
O=C(NCc1ccccc1Cl)c1cnccn1 | 1.6 | -5.2 | 74.9* | 27.4
CC(=O)N1CCc2cc(S(=O)(=O)NCCN3CCC(C)CC3)ccc21 | -0.7 | 58.4* | -12.6 | 8.4
COc1cccc(C2CC(c3cccc(Br)c3)n3nc(N)nc3N2)c1 (centres undefined) | 1.8 | 75.2* | 8.9 | -5.5
Cc1cc(C(C)(C)C)ccc1OCCN1CCCC1 | -1.0 | 95.9* | 38.8 | -38.3
CC(C)(C)C1CCC2(CC1)SCC(=O)N2c1ccccc1 (centres undefined) | 5.2 | -1.1 | 39.1 | 77.0*
CCc1cccc(OCCOCCN2CCCC2)c1 | -0.3 | 96.6* | -8.8 | 41.1
CN(C(=S)NCCN1CCOCC1)C(c1ccccc1)c1ccccc1 | 1.4 | 8.9 | -9.7 | 47.2
CCCN(CCC)S(=O)(=O)c1ccc(C(=O)NCc2n[nH]c(=S)n2-c2ccc(Cl)c(Cl)c2)cc1 | 3.1 | -2.5 | -5.1 | -3.2
CC(C)N(CC(N)=O)C(=O)c1sc2cc(F)ccc2c1Cl | -0.4 | -0.8 | 15.6 | -3.7
CC(C)Oc1ccc(Cc2cnc(N)nc2N)cc1 | -0.3 | 58.0* | -7.9 | -18.2
COc1ccccc1N1CCN(C(=O)c2ccc(CSc3ccccc3)cc2)CC1 | 9.8* | 5.6 | 61.4* | 20.4
O=C(CSCc1ccc(Cl)cc1)NCCSCc1ccco1 | -1.2 | -5.5 | 11.5 | 12.7
CC(C)Oc1ccc(C(=O)Nc2ccc(C(F)(F)F)n(C)c2=O)cc1 | 7.5 | -4.4 | 13.6 | -5.7
COCCOC(=O)c1c(C)oc2ccc(NS(=O)(=O)c3ccccc3)cc12 | 3.3 | 7.9 | 22.4 | 5.8
Cc1ccc(NC(=O)C2C(c3ccccc3)C2(Cl)Cl)c(C)c1 (centres undefined) | 1.7 | 41.1 | 86.0* | 45.2
Cc1ccccc1NC(=O)c1sc(Cl)nc1-c1ccccc1 | 0.1 | -2.5 | 9.0 | 1.6
Cc1ccccc1OCc1nnc(SCC(=O)Nc2ccc3nc(SCC(=O)NC(C)(C)C)sc3c2)n1C | 7.9 | 2.7 | 11.2 | 72.6*
COc1ccc(/C=C(/NC(=O)/C=C/c2ccccc2)C(=O)O)cc1 | 4.0 | -7.3 | 10.2 | 8.4
SMILES | RAM inhibit | L major viab | WT yeast gro inh | CHOP inh
O=S(=O)(c1ccccc1F)N1CCN(CC(O)c2ccccc2)CC1 (centres undefined) | 5.3 | -5.6 | -12.2 | 13.5
Cc1csc(SC(C)C(=O)Nc2ccc(S(=O)(=O)N3CCCC3)cc2)n1 (centres undefined) | 5.1 | 0.3 | 7.7 | 55.5
O=C(CCC1CCCCC1)Nc1ccccc1O | -0.4 | 3.2 | 7.2 | 73.1*
O=C(/C=C1\NC2(CCCC2)Cc2ccccc21)C(=O)N/N=C/c1ccccc1O | 1.2 | 98.9* | -9.3 | 51.6
CN(CC(=O)O/N=C(\N)c1cccc([N+](=O)[O-])c1)S(=O)(=O)c1ccccc1 | 3.5 | -0.8 | 58.1* | -10.7
COc1ccccc1C(=O)NCC(=O)OC(C)C(=O)NC(=O)NC1CCCCC1 (centres undefined) | 2.3 | -1.6 | 5.9 | -1.1
COc1ccc(Br)c(C(=O)Nn2c(C)nc3ccccc3c2=O)c1 | 1.2 | 3.7 | -4.2 | -1.1
Cc1ccc(Cn2c(CN3CCN(C(=O)c4ccco4)CC3)nc3c2c(=O)n(C)c(=O)n3C)cc1 | 1.8 | 78.1* | -0.8 | 12.3
Cc1nc2ccccn2c1C(=O)NNC(=S)Nc1ccc(Cl)cc1 | 0.8 | -3.5 | -0.2 | 2.2
O=[N+]([O-])c1cccc(-c2ccc(/C=N/NC(=S)Nc3ccccc3)o2)c1 | 2.6 | 59.4* | 33.1 | 32.0
COc1ccc(Nc2cnn(-c3nc4ccccc4s3)c(=O)c2Cl)cc1 | 5.3 | 51.2* | 76.6 | 74.6*
O=C(CCCN1C(=O)/C(=C/c2ccccc2Cl)SC1=S)NNC(=O)c1ccccc1Cl | 2.7 | 66.9* | -6.7 | 95.2*
COCCSc1nnc(NC(=O)c2ccc([N+](=O)[O-])cc2)s1 | 1.6 | -0.1 | 2.7 | -10.9
COc1cc(/C=N/NC(=O)c2cccnc2)ccc1OS(=O)(=O)c1cc(C)ccc1C | 0.8 | 97.0* | 10.4 | -1.0
O=[N+]([O-])c1cc(C(F)(F)F)ccc1NCCc1c[nH]c2ccccc12 | 7.6 | 4.0 | 61.9* | 53.2
CN1/C(=C\C=C(/C#N)C(=O)Nc2ccc(Cl)cc2)C(C)(C)c2ccccc21 | 7.8 | 87.5* | 4.7 | 75.4*
CCNc1c2c(nc3ccccc13)CC(C)(C)CC2=O | 1.6 | 57.6* | -3.8 | 11.5
O=C(/C=C1\C(=O)Nc2ccccc21)/C=C1\C(=O)Nc2ccccc21 | · | · | · | -77.5
O=C1c2ccccc2C(=O)c2c1ncn2-c1ccccc1 | 1.4 | 54.8* | 2.1 | -12.7
OCCC1CN(Cc2nc3ccccc3s2)CCN1C1CCCC1 (centres undefined) | 0.0 | 66.8* | 4.0 | -10.6
O=c1c2cccc3c2c(nn1CN1CCOCC1)-c1ccccc1-3 | 0.7 | 23.3 | -0.1 | 21.7
Nc1nnc(SCC(=O)c2ccc([N+](=O)[O-])cc2)s1 | 2.0 | 84.0* | 0.1 | 3.4
CC(=O)Nc1cc(C)nn1-c1nc(C)cc(C)n1 | -0.4 | 6.8 | -1.5 | -1.7
O=c1c2c([nH]c3ccccc13)CCCCC2 | · | · | · | -3.6
COC(=O)CCCCC1SCC(NC(=O)c2ccccc2)C1OC(C)=O (centres undefined) | 9.2* | -1.1 | -6.1 | 1.9
SMILES | RAM inhibit | L major viab | WT yeast gro inh | CHOP inh
CCc1c(-c2ccccc2)[n+](=O)c2c(n1[O-])CCC2 | · | · | · | -3.8
CCC(CC)C(=O)c1c[nH]c(C(=O)N2CCN(c3ccc(OC)cc3)CC2)c1 | 2.6 | -5.8 | -17.2 | 13.6
CCOC(=O)Cc1ccc(NS(=O)(=O)c2ccc(SC)cc2)cc1 | 1.7 | -3.1 | 11.1 | 51.3
Cc1ccc(C(=O)N2CC(C)SC2=Nc2cccc(S(=O)(=O)N(C)C)c2)cc1 (centres undefined) | 0.2 | 94.6* | -12.5 | -5.5
CCc1c(C)nc2cc(-c3cc(OC)cc(OC)c3)nn2c1N1CCCC1 | -0.6 | 26.4 | 54.9 | 91.5*
O=C(NCCc1ccncc1)Nc1cccc(Cl)c1 | 0.9 | -3.0 | 2.8 | 12.1
c1ccc(-n2ncc3c(N4CCN(CCOc5cccc6ccccc56)CC4)ncnc32)cc1 | -1.7 | 98.9* | 21.3 | 62.2
Cc1ccc(-c2noc(CN(C(=O)CCCN3C(=O)c4ccccc4C3=O)C(C)C)n2)cc1 | · | 23.7 | · | ·

Screens as filed in PubChem.
